High-throughput results from PubChem BioAssay.
The list is not random: actives were taken first. Their share in the collection is about 3%.
MITF TRPM1 inh: reduces MITF-dependent TRPM1 promoter luciferase signal | SK-MEL-5 TRPM1 promoter luciferase, 24 h | inhibition, % at 12.5 µM | 0.83% of 330,000 active | AID 488899;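 active = mean inhibition across replicates of 60% or more, whatever share of single replicates reaches that level; inconclusive = some that reach 60%, reason not given; inactive = mean inhibition across replicates below 60%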
EBV LMP1 NFkB: inhibitors of Epstein-Barr LMP1-induced NF-kappaB reporter | LMP1-induced NF-kappaB luciferase reporter cells, luminescence | inhibition, % at 12.5 µM | 0.69% of 350,000 active | AID 504558; in the data active = inhibition above about 41%; inconclusive = no clear call, values can overlap the other calls
KKLEB cytotox: reduces viability of KKLEB cystic fibrosis airway cells; AID 602141; activity change (cytotoxicity), % at 5 µM; KKLEB CF airway cells viability, ATPlite luminescence, overnight; stronger effect = lower value; cells stimulated with P. aeruginosa culture filtrate; 0.36% of 360,000 active;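 active = corrected activity change at or below -50% at 5 µM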
Peg3 promoter: Peg3 promoter activity inhibition; HeLa PEG-Prom luciferase reporter, luminescence, overnight; inhibition, % at 20 µM; 1.7% of 360,000 active; AID 588405;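 active = inhibition of at least 50% at 20 µM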
HIF-2a inh: blocks HIF-2a reporter activity; 786-0 RCC cells HIF-2a reporter, luciferase luminescence, overnight; inhibition, % at 18.8 µM; 0.72% of 360,000 active; AID 624352;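 active = inhibition of the luminescence signal of 40% or more relative to plate controls, in a single-dose primary screen at 18.75 µM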
CF NFkB block: cystic fibrosis NF-kB activation inhibition. AID 588850. inhibition, % at 5 µM. 0.86% of 360,000 active. KKLEB NF-kB-GFP reporter, PAF-induced, GFP fluorescence overnight;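 active = at least 50% inhibition at 5 µM, scaled per plate between neutral and stimulator controls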;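 note: PAF is a Pseudomonas aeruginosa culture filtrate used as stimulus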
Mdm2 MdmX conf: confirmation of inhibitors of human Mdm2/MdmX interaction, set 2 | shares compounds with HIF-2a inh | SaOS-2 split-luciferase Mdm2/MdmX complementation, luminescence | inhibition, % at 8 µM | 99% of 740 active | AID 504601;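 active = mean inhibition of the luminescence signal across two replicates at or above 26 percent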
Target sequence (O15151 whole entry, looked up): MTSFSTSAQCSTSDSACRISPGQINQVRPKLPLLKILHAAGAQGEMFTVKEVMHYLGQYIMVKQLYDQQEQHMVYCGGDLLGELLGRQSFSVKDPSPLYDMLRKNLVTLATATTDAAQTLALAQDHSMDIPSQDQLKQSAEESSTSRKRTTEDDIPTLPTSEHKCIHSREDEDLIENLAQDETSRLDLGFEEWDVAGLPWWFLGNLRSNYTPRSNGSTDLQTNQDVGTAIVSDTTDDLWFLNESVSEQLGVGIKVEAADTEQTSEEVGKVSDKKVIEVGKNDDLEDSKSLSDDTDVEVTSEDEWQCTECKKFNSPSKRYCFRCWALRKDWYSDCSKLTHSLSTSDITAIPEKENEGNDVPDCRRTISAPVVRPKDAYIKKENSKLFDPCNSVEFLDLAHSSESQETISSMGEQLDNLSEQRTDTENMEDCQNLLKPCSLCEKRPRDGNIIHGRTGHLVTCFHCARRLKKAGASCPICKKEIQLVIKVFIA
Target sequence (Q00987 whole entry, looked up): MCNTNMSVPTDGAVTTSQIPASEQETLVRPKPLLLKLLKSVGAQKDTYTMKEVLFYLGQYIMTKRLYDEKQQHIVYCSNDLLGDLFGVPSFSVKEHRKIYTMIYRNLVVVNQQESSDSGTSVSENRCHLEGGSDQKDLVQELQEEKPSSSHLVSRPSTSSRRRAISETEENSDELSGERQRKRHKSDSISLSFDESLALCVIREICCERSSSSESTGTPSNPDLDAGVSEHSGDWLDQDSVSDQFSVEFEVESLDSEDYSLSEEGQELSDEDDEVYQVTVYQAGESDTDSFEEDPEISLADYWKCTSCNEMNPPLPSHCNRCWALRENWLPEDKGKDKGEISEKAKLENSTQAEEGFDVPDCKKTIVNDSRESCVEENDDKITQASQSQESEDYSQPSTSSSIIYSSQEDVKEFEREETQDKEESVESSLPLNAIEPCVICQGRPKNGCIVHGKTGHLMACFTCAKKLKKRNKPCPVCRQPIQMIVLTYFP
HIF-2a inh conf: HIF-2a inhibition, single concentration confirmation; 56% of 1,800 active; shares compounds with HIF-2a inh; inhibition, % at 18.8 µM; AID 651580; 786-0 RCC cells, HIF-2a luciferase reporter luminescence, overnight;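 active = mean inhibition across four replicates of at least 40 percent at the single tested concentration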
HIF-1a cs: HIF-1a inhibition counter-screen for HIF-2a hits | shares compounds with HIF-2a inh | MiaPaCa-2 HIF-1a luciferase reporter, desferoxamine, overnight | inhibition, % at 18.8 µM | 72% of 1,800 active;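 active = mean inhibition of the reporter signal across four replicates at the single tested dose of 50% or more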
Each line names hits and unclear results; the compound was inactive in the other large screens (follow-up assays come after a bar, where shown).

Cc1cc(Nc2ccc([N+](=O)[O-])cc2)c2ccccc2n1	none | Mdm2 MdmX conf 103.0
CC(CCc1ccccc1)NCC(O)COc1ccccc1 (configuration not stated)	none
Cc1ccc(C(=O)NC(=S)Nc2ccc(-c3cc4ccccc4oc3=O)cc2)c(C)c1	HIF-2a inh 81.1 | HIF-2a inh conf 76.5 | HIF-1a cs 56.2
CC(=O)c1ccc(Nc2nc(C(N)CC(C)C)cs2)cc1 (configuration not stated)	none (no result: MITF TRPM1 inh, EBV LMP1 NFkB)
Cc1cccc(-n2c(O)c(C=Nc3ccccc3O)c3ccccc3c2=O)n1	none
CC(C)(C)c1ccc(-c2cc(N)n[nH]2)cc1	MITF TRPM1 inh 95, HIF-2a inh 87 | HIF-2a inh conf 95 | HIF-1a cs 74
COc1cc(/C=N\NC(=O)c2ccc(-c3ccccc3)cc2)cc(OC)c1O	none
O=C(Cc1cccc2ccccc12)Nc1ccc(-c2cc3ccccc3oc2=O)cc1	EBV LMP1 NFkB 54.8, HIF-2a inh 52.7 | HIF-2a inh conf 68.1 | HIF-1a cs 52.4
CC(=O)Nc1sc2c(c1-c1nc3ccccc3s1)CCN(C(C)C)C2	MITF TRPM1 inh 77, EBV LMP1 NFkB 78, Peg3 promoter 99, HIF-2a inh 40 | Mdm2 MdmX conf 101
COc1ncnc2c1ncn2CCCNCc1ccccn1	none (no result: MITF TRPM1 inh)
CC(C)c1cccc(C(C)C)c1NC(=O)OC1CCCCC1	none (no result: MITF TRPM1 inh, EBV LMP1 NFkB)
O=C(CC[C@H]1O[C@@H](n2ccc(=O)[nH]c2=O)[C@H](O)[C@@H]1O)N[C@@H](Cc1ccccc1)C(=O)NCc1ccccc1	none (no result: MITF TRPM1 inh, EBV LMP1 NFkB)
COc1ccccc1-[n+]1c(C)cc(/C=C2\Sc3ccccc3N2C)cc1C	MITF TRPM1 inh 93, EBV LMP1 NFkB 52, Peg3 promoter 67, HIF-2a inh 57 | Mdm2 MdmX conf 103
C/C(=N\NC(=O)c1cccc(Br)c1)c1ccccn1	EBV LMP1 NFkB 70.5 | Mdm2 MdmX conf 82.7
CC(=O)Nc1cccc(NS(=O)(=O)c2ccc3c(c2)CCC(=O)N3)c1	none (no result: MITF TRPM1 inh)
Cc1c(CCC(=O)N[C@@H](CC(C)C)C(=O)O)c(=O)oc2cc3oc4c(c3cc12)CCCC4	HIF-2a inh 65 (no result: MITF TRPM1 inh) | HIF-2a inh conf 75 | HIF-1a cs inactive
Cc1nc(SCCC(=O)O)c2cc(-c3ccccc3)sc2n1	HIF-2a inh 85.0 | HIF-2a inh conf 91.5 | HIF-1a cs inactive
CCN(CC(=O)NC(C)(C)C)C(=O)c1ccccc1SCC(=O)NC1CCCCCCC1	none
CCOC(=O)c1ccc(N=Cc2cnc(N)nc2N)cc1	none
O=C(NCCCN1CCOCC1)c1ccc(-n2nc(C(F)(F)F)cc2-c2cccs2)cc1	Peg3 promoter 55, HIF-2a inh 45 | HIF-2a inh conf inactive | HIF-1a cs 66
Cc1cccc(C)c1-n1nnnc1C(c1ccnc2ccccc12)N(Cc1ccccc1)Cc1ccccc1 (configuration not stated)	none (no result: MITF TRPM1 inh, EBV LMP1 NFkB, KKLEB cytotox, Peg3 promoter, CF NFkB block)
Cc1cc(NC(=O)CSc2nc3c([nH]c4ccccc43)c(=O)n2-c2cccc(C(F)(F)F)c2)no1	none
COc1ccc(Cn2cc(Cn3c4ccccc4c(=O)n3C(C)C)nn2)cc1	none (no result: MITF TRPM1 inh, EBV LMP1 NFkB)
CN(C)CCCNc1cc(C(C)(C)C)nc2c(-c3ccc(Cl)cc3)cnn12	Peg3 promoter 103.6 | Mdm2 MdmX conf 102.5
COc1cc(C(=O)N2CCCCC2c2cc(C(=O)Nc3ccccc3Cl)no2)cc(OC)c1C (configuration not stated)	none (no result: MITF TRPM1 inh, EBV LMP1 NFkB)
Cc1[nH]c(=O)c(C(=O)/C=C/c2ccccc2F)c2c1CCCC2	MITF TRPM1 inh 83.8, EBV LMP1 NFkB 81.0, Peg3 promoter 110.5, HIF-2a inh 90.4, CF NFkB block 90.7 | Mdm2 MdmX conf 103.2 | HIF-2a inh conf 92.3 | HIF-1a cs 99.8
Cc1[nH]n(-c2ccccc2)c(=O)c1/C=N/Nc1nncc(-c2ccccc2)n1	EBV LMP1 NFkB 69 | Mdm2 MdmX conf 84
CCOc1ccc(CCN2C(=O)C(=O)N([C@@H](Cc3ccccc3)CN3CCC[C@H]3CN3C(=O)C(=O)NC[C@@H]3Cc3ccccc3)C[C@@H]2CC(C)C)cc1	HIF-2a inh 48 (no result: MITF TRPM1 inh, EBV LMP1 NFkB, KKLEB cytotox, Peg3 promoter, CF NFkB block) | HIF-2a inh conf inactive | HIF-1a cs 103
COc1cccc(-n2c(SCC(=O)Nc3cc(C)on3)nc3c([nH]c4ccccc43)c2=O)c1	HIF-2a inh 39.4 (no result: MITF TRPM1 inh) | HIF-2a inh conf inactive | HIF-1a cs inactive
CCCS(=O)(=O)NC(=O)C1(C)CCCN(C(=O)c2ccc(C#N)cc2)C1 (configuration not stated)	none (no result: MITF TRPM1 inh, EBV LMP1 NFkB)
CCSC1(SCC)N=C(N)C2(C#N)C(c3ccc(F)cc3)C12C#N (configuration not stated)	MITF TRPM1 inh 82, Peg3 promoter 107, HIF-2a inh 49 | HIF-2a inh conf 59 | HIF-1a cs 93
Cc1ccc([N+](=O)[O-])cc1N(CC(=O)NC1CCCC1)S(C)(=O)=O	none
COc1ccc(C(C)=O)cc1CSc1nnc(-c2ccc(Cl)cc2)n1-c1ccccc1	HIF-2a inh 41 | HIF-2a inh conf inactive | HIF-1a cs inactive
O=C(NC1CC1)C1CCN(S(=O)(=O)c2ccc(Cl)c([N+](=O)[O-])c2)CC1	MITF TRPM1 inh 75.2 | Mdm2 MdmX conf 102.2
O=c1nc(/C=C/c2cc([N+](=O)[O-])ccc2Cl)cc(C(F)(F)F)[nH]1	HIF-2a inh 83 | HIF-2a inh conf 61 | HIF-1a cs 79
O=S(=O)(Cc1ccccc1)NCc1cccnc1	none
Cc1c(CCC(=O)O)c(=O)oc2cc(OCc3ccccc3Br)ccc12	HIF-2a inh 78 | HIF-2a inh conf 92 | HIF-1a cs 52
CCN(CC)c1ccc(/C=N/NC(=O)c2cccc(S(=O)(=O)N3CCOCC3)c2)c(O)c1	MITF TRPM1 inh 82, EBV LMP1 NFkB 55 | Mdm2 MdmX conf 91
O=c1oc(-c2ccccc2)cc(Cl)c1Cl	KKLEB cytotox -103, Peg3 promoter 109, HIF-2a inh 42, CF NFkB block 74 | HIF-2a inh conf inactive | HIF-1a cs 107
CCCCCCn1c(=O)n2n(c1=O)[C@@H]1CN(S(=O)(=O)c3ccc(C)cc3)C[C@]1(O)[C@@H](OC(=O)NCc1ccccc1)C2	none (no result: MITF TRPM1 inh)
CCCCSC(=S)NC1CCS(=O)(=O)C1 (configuration not stated)	none
CCOC1CCCc2oc(-c3ccc(OC)cc3)c(C(=O)NCCCCO)c21 (configuration not stated)	none (no result: MITF TRPM1 inh, EBV LMP1 NFkB, KKLEB cytotox, Peg3 promoter, CF NFkB block)
CO[C@@H]1CN(C)C(=O)c2cc(NS(=O)(=O)c3ccc(C)cc3)ccc2OC[C@H](C)N(Cc2nccs2)C[C@H]1C	none (no result: MITF TRPM1 inh, EBV LMP1 NFkB, KKLEB cytotox, Peg3 promoter, CF NFkB block)
O=C(COC(=O)Cc1ccc(Cl)c(Cl)c1)NCCc1ccccc1	none (no result: MITF TRPM1 inh)
CCCCC(=NCCc1c(C)[nH]c2ccc(OC)cc12)C1=C(O)CC(c2ccccc2)CC1=O (configuration not stated)	HIF-2a inh 41 | HIF-2a inh conf inactive | HIF-1a cs 65
COc1cc2ccc3c(CCN(C)C)cc(OC)c(OC)c3c2cc1OC	none
